This is a sample that favours compounds with a hit; in the whole collection about 3.5% have one here.
BoNT-A LC inh2: inhibitors of Botulinum neurotoxin A light chain protease; 360,000 tested, 0.17% active; multiplex microsphere protease substrate cleavage, flow cytometry; inhibition, % at 10 µM; also: plate controls were buffer without enzyme for full effect and enzyme alone for no effect
BoNT F protease: BoNT F light chain protease inhibition | Multiplex microsphere protease cleavage assay, flow cytometry | inhibition, % at 10 µM | 360,000 tested, 0.22% active | AID 588497; in the data active = inhibition above about 35%, passing the limit was not always enough; inconclusive = no clear call, values can overlap the other calls; also: plate controls were buffer without enzyme for full effect and enzyme alone for no effect
Anthrax LF inh2: blocks Bacillus anthracis lethal factor protease; P15917; multiplex microsphere protease cleavage assay, LF; inhibition, % at 10 µM; 360,000 tested, 0.12% active; AID 588501; also: plate controls were buffer without enzyme for full effect and enzyme alone for no effect
Target sequence (P15917 whole entry, looked up): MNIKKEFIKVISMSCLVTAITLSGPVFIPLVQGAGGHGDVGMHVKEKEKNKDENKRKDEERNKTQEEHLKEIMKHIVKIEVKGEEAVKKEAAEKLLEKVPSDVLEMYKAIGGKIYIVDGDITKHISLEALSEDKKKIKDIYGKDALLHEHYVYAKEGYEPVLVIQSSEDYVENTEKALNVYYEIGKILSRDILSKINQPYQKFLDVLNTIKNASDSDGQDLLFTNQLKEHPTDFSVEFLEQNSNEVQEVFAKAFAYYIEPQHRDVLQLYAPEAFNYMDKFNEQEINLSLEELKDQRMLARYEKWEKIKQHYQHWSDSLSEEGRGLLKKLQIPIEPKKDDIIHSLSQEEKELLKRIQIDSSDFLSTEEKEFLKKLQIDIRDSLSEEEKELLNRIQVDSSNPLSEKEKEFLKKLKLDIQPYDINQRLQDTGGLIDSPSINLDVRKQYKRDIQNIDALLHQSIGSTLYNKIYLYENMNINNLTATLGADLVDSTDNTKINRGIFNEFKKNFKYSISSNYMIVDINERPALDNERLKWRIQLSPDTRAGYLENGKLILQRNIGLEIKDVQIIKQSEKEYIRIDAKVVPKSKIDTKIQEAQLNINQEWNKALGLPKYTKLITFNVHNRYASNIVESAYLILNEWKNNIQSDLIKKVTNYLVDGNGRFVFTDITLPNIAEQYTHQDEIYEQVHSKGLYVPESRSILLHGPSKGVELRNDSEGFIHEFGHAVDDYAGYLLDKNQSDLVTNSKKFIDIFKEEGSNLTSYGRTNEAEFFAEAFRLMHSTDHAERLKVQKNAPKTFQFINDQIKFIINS
Bead autofluor: compound fluorescence in toxin protease inhibitor counterscreen; fluorescence intensity (concentration not given with the values); 360,000 tested, 3.1% active; compound autofluorescence counterscreen, microsphere flow cytometry; stronger effect = higher value; in the data active = fluorescence intensity above about 16000; inconclusive = no clear call, values can overlap the other calls
* = called active by the depositor; ? = inconclusive. Rule as the data show it, unless noted: active = inhibition above about 30%; inconclusive = no clear call, values can overlap the other calls; inactive = below that.

SMILES	BoNT-A LC inh2	BoNT F protease	Anthrax LF inh2	Bead autofluor
CCCCn1c(SCC(N)=O)nc2c(sc3ccccc32)c1=O	0	-7	1	4154
Cc1nn(CC(=O)Nc2ccc3c(c2)nc2n3CCOC2)c(=O)c2ccccc12	1	1	1	21862*
C=CCOc1c(Cl)cc(CNCCCN2CCOCC2)cc1OC	-1	-8	25	3378
CCOc1ccc(NC(=O)c2cc(S(=O)(=O)N3CCOCC3)cn2C)cc1	0	-9	-6	4886
CCOC(=O)C1CC2=C(CC(C)(C)CC2=O)N(CCOC)C1=O (stereo not given)	0	-2	-5	3716
CCOc1c(Br)cc(CNc2ncn[nH]2)cc1OC	0	-3	2	4859
COc1cc(/C=C2\SC(=S)N(CCC(=O)N3CCCCC3)C2=O)cc(OC)c1OC	30*	18	28	5345
Cc1ccc(N(CC(=O)N2CCN(C3CCCCC3)CC2)S(=O)(=O)c2cccnc2)cc1	?	1	1	21207*
O=C(CSc1nc2c(c(=O)[nH]1)CCC2)Nc1ccc(F)cc1	-1	-12	-2	4196
COCc1nnc(NC(=O)CCSc2ccccc2)s1	?	0	-3	20338*
CCCn1nnnc1-c1cc(Cl)cc(Cl)c1	0	0	1	10923
O=S(=O)(c1ccccc1)c1ncc(C(F)(F)F)cc1Cl	0	-4	-4	3638
COCCNC(=O)c1ccc(CS(=O)(=O)c2ccc(C)cc2)o1	-1	-2	-3	22139*
COc1ccc(N2C(=O)c3ccccc3NC23CCCCC3)cc1	0	7	1	7732
Cc1ccc(C)c(OCCC(=O)NCCc2ccc(F)cc2)c1	2	-1	0	5465
CC(NC(=O)CCNS(=O)(=O)c1cccc2nonc12)c1ccccc1 (stereo not given)	0	0	-2	5925
COc1ccc(C(=O)Nn2c(C3CCC3)nc3ccccc3c2=O)c(OC)c1	4	7	-8	18494*
O=C(O)C1CC=CCC1C(=O)NCc1ccc2c(c1)OCO2 (stereo not given)	-2	-4	1	23458*
CCSc1cnn(-c2ccccc2)c(=O)c1SCC	0	-1	-2	10919
Cc1ccc(C(=O)NC(C)c2ccccc2)o1 (stereo not given)	2	3	-5	22061*
CN1CCN(C2=C(Cl)C(=O)C(c3cnc(N4CCCCC4)s3)=C(Cl)C2=O)CC1	4	-23	-8	19751*
CCCCNC(=O)c1nc(C2CCN(S(=O)(=O)c3c(F)cccc3F)CC2)oc1-c1ccccc1	0	7	-8	5769
COc1cccc(-c2nc(CS(=O)CC(=O)NCCCOC(C)C)c(C)o2)c1 (stereo not given)	2	5	-1	21012*
C[C@H](NC(=O)Nc1cccc(C(F)(F)F)c1)C(=O)O	?	-4	-3	21298*
Cc1cccc(NC(=O)CSc2nnc(-c3cnccn3)n2Cc2ccco2)c1	?	-3	1	23296*
SMILES	BoNT-A LC inh2	BoNT F protease	Anthrax LF inh2	Bead autofluor
O=c1[nH]c2ccsc2c(=O)n1-c1ccc(F)cc1	0	0	-10	5911
CC1=CCC(C(=O)O)(C(=O)N/N=C/c2cccs2)C(c2ccc(Cl)cc2)C1 (stereo not given)	2	0	-2	19841*
Cc1ccc(NC(=O)CSc2nnc(-c3cnccn3)n2Cc2ccco2)cc1	-3	-6	-5	17381*
COc1ccc(CC(=O)Nc2c3c(nn2-c2cccc(Cl)c2)CS(=O)(=O)C3)cc1	0	-6	-3	10335
CCN(Cc1ccccc1)C(=O)c1cc2c(OC)c(OC)c(OC)cc2[nH]1	-3	-24	14	4240
CCOc1ccc(C(=O)NCc2cccnc2)cc1	-1	-3	-6	4258
CCCCCOc1ccc(C(=O)CCN2CCOCC2)cc1	2	-5	-1	3418
Nc1nnc(COc2cccc(C(F)(F)F)c2)s1	0	10	-1	5746
O=C(Nc1oc2ccc(Cl)cc2c(=O)c1-c1ccc(F)cc1)c1ccco1	1	-3	2	4842
CCn1c(=O)cc(OCC(=O)Nc2ccc(C)cn2)c2ccccc21	0	2	0	19603*
CCN1CCN(c2nc3sc4c(c3c(=O)n2-c2ccc(OC)cc2)CCCCC4)CC1	-1	-3	0	16947*
C=CCN1CCN(C(=O)CCc2ccccc2)CC1	0	-8	3	4046
CCCC(C)(C)C(=O)N1CCC1(C)C(=O)NS(=O)(=O)c1ccccc1Cl (stereo not given)	-1	-7	-2	4160
Nc1cc2c([N+](=O)[O-])cccc2o1	3	38*	-4	4579
COC(=O)[C@@H](NC(=O)Nc1ccc(OC)cc1)C(C)C	-1	-2	-4	8405

Source: PubChem BioAssay (NMMLSC)
